Bioassay records deposited in PubChem by National Center for Advancing Translational Sciences (NCATS).
The sample as a whole holds a higher share of hits than the screen did.
Pf Dd2 inh = Plasmodium falciparum Dd2 growth inhibition | P. falciparum Dd2 growth, SYBR Green, 72 h | Potency, µM (doses to about 28.9 µM), for the others: at the top dose activity, negative = inhibition, most hits filed as inhibitors | 120,000 compounds, 4.3% hits | AID 1347417; active means well fitted inhibition curve with a large enough effect;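 further: plate controls were DMSO vehicle for no effect and reference drug for full effect; nearly all actives have a fitted effect of over 65% in size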
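Readout: SYBR Green fluorescence, 485 nm excitation, 535 nm emission, after ~16 h lysis at 37C. Before that, Dd2-infected red cells (2.5% hematocrit) grew 72 h with compound, 29 uM top final concentration.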
An asterisk follows results filed as active; i = inactive; [ ] = remark or other dose. Potency means the concentration at half of the fitted maximal effect.

SMILES	Pf Dd2 inh
CCOC(=O)C1=C(C)N=C2SC=C(CC(=O)N3CCCC3)N2C1c1ccc(Cl)cc1 (configuration not stated)	-1%
Cc1ccc(CNC(=O)NCC(=O)N2CCCCCNC(=O)CC2c2ccccc2)cc1 (configuration not stated)	-11%
O=C1NC2(CCN(C(=O)c3ccc4c(c3)OCO4)C2)OCc2ccccc21 (configuration not stated)	-1%
COCC(=O)N1CC[C@H](n2nnc(C(N)=O)c2C(N)=O)C[C@H]1C(=O)N[C@H](Cc1c[nH]c2ccccc12)C(N)=O	30%
CN(CC(=O)N1CCC2(CC1)CN(CC(=O)O)C(=O)O2)Cc1cccnc1	7%
CC(NC(=O)c1ccc(CSc2nc3ccncc3n2Cc2ccc(F)cc2)cc1)c1ccccc1 (configuration not stated)	8.9µM*
COc1ccc(N2CCN(CCCNC(=O)c3ccc4nc(N5CCCCC5)sc4c3)CC2)cc1	7%
Cn1cc(C(=O)N2CCN(c3cccc(Cl)c3)CC2)c(=O)c2cc(S(=O)(=O)N3CCCC3)ccc21	11%
COCCOC1CCN(C(=O)c2sc(C)nc2C)CC1	17%
CC(C)N1C[C@H](C(=O)NCCCc2ccccc2)[C@H](C(=O)O)C1	-3%
CCOc1ccccc1NC(=O)Cn1c(N2CCC(C)CC2)nc(C)cc1=O	11µM*
OC1(CN2CCC(CCn3cccn3)CC2)CCNC1 (configuration not stated)	0%
Cc1cc(CN(C)C(=O)CC(c2cccc(O)c2)c2ccccc2Cl)n[nH]1 (configuration not stated)	-12%
CCNC(=O)Nc1ccc(OCC(=O)NC2CCCC2)nc1	31%
Cc1cc(C(=O)Nc2ccc([C@H]3OCC(=O)N(CC(=O)N(C)C)[C@@H]3CO)cc2)n(C)n1	i
O=C(c1ccc2c(c1)N(Cc1ccc(Cl)cc1)C(=O)c1ccccc1S2=O)N1CCCCC1 (configuration not stated)	-11%
COC(=O)CNC(=O)c1nc(-c2cccc(C(F)(F)F)c2)c2cnccn12	16%
COc1ccc(-c2nc3cc(C)ccc3cc2CN2CCN(C)C(CCO)C2)cc1 (configuration not stated)	10µM*
Cn1cc(CN2CCNc3cc(Nc4cccnc4)ncc3C2)cn1	-1%[44.1 µM]
CCc1noc(-c2ccn3c(CNC(=O)CCc4cccc(OC)c4)nnc3c2)n1	i
O=C1NCCCCCCN(Cc2ccncc2)[C@@H]2CN(C3CCOCC3)CC[C@@H]12	8%
COCCN1CC(CO)C2(CCN(C(=O)c3nccc4ccccc34)CC2)C1 (configuration not stated)	6%
O=C(NC[C@H]1O[C@@H](CO)[C@@H](O)[C@H]1N1CCN(c2ccccn2)CC1)Nc1ccc(F)cc1F	20%
COCCOc1ccc(-c2nc(C)ccc2OC)cc1	11%
COc1ccccc1Cc1nccc(C2(c3ccccc3Cl)CCNCC2)n1	8.9µM*
SMILES	Pf Dd2 inh
O=c1n(-c2ccc(F)cc2F)nc2n1CCN(Cc1ccccc1)C2	-18%
Cc1cn2nc(C(=O)Nc3ccc(N(C)C)cc3)cc2c(N(C)Cc2ccccc2)n1	0.79µM*
Cc1ccc(NC(=O)c2sc3nc(-c4cc5ccccc5oc4=O)[nH]c(=O)c3c2C)c(C)c1	25%
Cc1nn(C(C)C)c(C)c1CN1CC[C@@H](c2ccc3c(c2)OCO3)[C@H](O)C1	-26%
N#Cc1ccc(CN2CCC3(CC2)COc2ccccc2C(=O)N3)cc1	2.5µM*
CC(=O)N1Cc2ccccc2CC2(CCCN(Cc3ccc(O)cc3)C2)C1 (configuration not stated)	-20%
CC(=O)Nc1ccc(NC(=O)c2cc3sc(C)c(CN4CCCCC4)c3[nH]2)cc1	2.2µM*
COc1ccc(-n2nc(C(=O)N3CCCCC3C)c3c4ccccc4n(C)c3c2=O)cc1Cl (configuration not stated)	23%
CCC(=O)N1CCc2cc(Br)cc(S(=O)(=O)N3CCCC(C(=O)Nc4cc(C)ccc4OC)C3)c21 (configuration not stated)	i
O=C(c1cccc(C(F)(F)F)c1)N1CCC(c2nn(-c3ccc(Cl)cc3)c(=O)[nH]2)CC1	i
O=C(NCC1CCN(Cc2ccc(F)cc2)CC1)c1cc2ccc3cccnc3c2[nH]1	7.1µM*
CCOCCCNC(=O)N1[C@@H]2CC[C@H]1CC(NC(=O)c1ccc(F)cc1)C2 (some centres not stated)	-22%
O=C(Nc1ccc(Cl)cc1Cl)c1ccn2cncc2c1	-1%[44.1 µM]
COCCN1CCOC[C@H]2CCN(C(=O)c3cccc4[nH]ccc34)C[C@H]21	i
O=C(CN1CC2CC(C1)[C@H]1CCCC(=O)N1C2)N1CCc2ccccc21 (some centres not stated)	-11%
CCn1c(=O)c2c(cc(C)n2C)n(CC(=O)Nc2c(C)cccc2C)c1=O	15%
COc1ccc(NC(=O)/C=C\C(=O)N(c2ccc(C(C)C)cc2)C(C(=O)NCc2ccco2)c2ccc(C)cc2)cc1 (configuration not stated)	10µM*
CC(=O)Nc1cccc(-c2cc(C(=O)NCc3c(C)cc(C)[nH]c3=O)c3c(c2)N(C(C)C)CCO3)c1	1.8µM*
O=C(C1CC1)N1CCc2nc(-c3ccccc3)nc(-c3ccc(Cl)cc3)c2C1	i
O=C(Nc1ccc2c(N3CCOCC3)ncnc2c1)c1cccc(Br)c1	0.89µM*
Cc1ccc(NC(=O)C(=O)NCC(c2cccnc2)N2CCOCC2)cc1C (configuration not stated)	-16%
COc1ccc(CN2CCC3(CC2)CC(C)=NO3)cc1	-18%[44.1 µM]
Cc1ncsc1CN1CCCCCNC(=O)[C@@H]2CCC[C@@H]21	i
COc1cccc(CC(=O)N2CCC(c3n[nH]c(=O)n3-c3ccccc3)CC2)c1	1%
O=C(NCCn1ccn2nc(-c3ccc(F)cc3)cc2c1=O)c1c(F)cccc1F	i
SMILES	Pf Dd2 inh
O=C(Cc1c[nH]c2ncc(-c3ccc(Oc4ccccc4)cc3)cc12)N1CCOCC1	-3%[44.1 µM]
COCC(=O)NC1(Cc2cc(-c3ccc(OC)cc3)on2)COC1	-3%[44.1 µM]
Cc1ccc(NC(=O)CCn2nc(C)c3c(C)n(-c4ccccc4)nc3c2=O)cc1Cl	-12%
CCCCN1C[C@@H](CO)[C@H](c2nc(CCOC)no2)C1	-14%
CC(C)(C)OC(=O)N1CCC(c2c(C(=O)NCc3ccc(F)cc3)cnn2-c2ccc(F)cc2)CC1	-12%
COc1ccc(CN2CCC(CO)(CN3CCCC3)CC2)c(OC)c1C	i
CCN(CC)C(=O)Cn1ccn2nc(-c3ccccc3)c(CO)c2c1=O	-61%
CC(C)c1nnc(C2CN(C(=O)c3cnccn3)CC23CCOCC3)o1 (configuration not stated)	-21%
COc1ccc(OC)c(CN2CCN(S(=O)(=O)c3ccccc3)CC2)c1	i
Cc1ccc(Nc2c(-c3ccc(C)cc3)nc3c(C)cccn23)cc1	-29%
COc1cc2c(cc1NS(C)(=O)=O)C(c1cccc3nsnc13)CC(=O)N2 (configuration not stated)	-2%
COc1c[nH]c(CN2CCCC(Nc3ccc(C(C)C)cc3)C2)cc1=O (configuration not stated)	-6%
O=[S+]([O-])(Nc1nncs1)c1ccc2c(c1)OCCN(Cc1cccs1)C2	i
COc1ccc(CC(=O)NCc2cn[nH]c2-c2ccc(C)cc2)cc1	-11%
CC(=O)C1=C(c2ccc(Cl)c(Cl)c2)N(C(C)=O)n2cnnc2S1	1.1µM*
CCN(CC)S(=O)(=O)c1ccc2nc(NC(=O)c3cncc(Br)c3)sc2c1	20%[0.594 µM]
CNC(=O)c1cc2cc(-c3c(C)noc3C)nc(-c3cccnc3OC)c2o1	i
CCOCCCNC(=O)N1CCC(OC2CCN(S(C)(=O)=O)CC2)CC1	15%
COc1ccc(/C=C/C(=O)Nc2ccc(C)cc2)cc1	-29%
Cc1cnc(C)c(N2CCN(C(=O)CCCc3c[nH]c4ccccc34)CC2)n1	-11%
Cc1ccc(NC(=O)C(=O)NCC2(c3ccccc3)CCCC2)cc1C	3%
